# Assay results as given in PubChem BioAssay (NCATS).
# Results filed as inconclusive are left out. Activity calls are given as the source filed them. Calls come from the whole dose curve; as a rule, active = well fitted cell-killing curve with a large enough effect; inconclusive = small, poorly fitted or top-dose-only effect, or effect the other way; inactive = no such curve, though single readings can be large or run the other way.
# Assay: Viability qHTS for spleen associated tyrosine kinase inhibitor (SYKi) drug resistant MV4-11 cells (AID 1963824); note: nearly all actives have a fitted effect of over 35% in size
# Settings: SYKi-resistant MV4-11 viability, CellTiter-Glo, 72 h; series mostly up to 45 µM; viability, % of control: at the top concentration
# How it was run: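 SYK inhibitor-resistant MV4-11 AML cells, 500 per well, added to predispensed compounds and incubated 72 hr at 37 C, 5% CO2. Viability measured by CellTiter-Glo luminescence after 10 min at room temperature.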
# Potency is the fitted concentration of half-maximal effect.
Structure (SMILES),Potency,"viability, % of control"
CN1CCN(C(=O)c2ccc3cc(CCNc4ncnc5ccc(C#N)cc45)ccc3c2)CC1,461 nM (active),
Nc1nc(Cl)nc2c1ncn2C1OC(CO)C(O)C1F (centres undefined),130 nM (active),
CC1=C(CC/C(C)=C/C(=O)O)[C@@]2(C)CCCC(C)(C)C2CC1=O (some centres undefined),,72.2% (inactive)
CC(C)=CCC(O)[C@](C)(O)C1[C@H](O)C[C@@]2(C)C3CC=C4C(C[C@H](O)[C@@H](O[C@@H]5O[C@H](CO)[C@@H](O)[C@H](O)[C@H]5O)C4(C)C)[C@]3(C)C(=O)C[C@]12C (some centres undefined),,75.6% [at 17.3 µM] (inactive)
CCCCOc1ccc(-c2cncc(C(=O)NCc3cccnc3N3CCOCC3)c2)cc1Cl,13000 nM (active),
CC1=C[C@H](O)[C@H]2C(C)(C)CCC[C@]2(C)[C@@]1(O)CO,4110 nM (active),
CC1NC(=O)CNC(=O)C(C(C)C)NC(=O)C2CCCN2C(=O)C(C(C)C)NC(=O)C(Cc2c[nH]c3ccccc23)NC1=O (centres undefined),,95.4% [at 17.3 µM] (inactive)
C=C[C@H]1[C@H](O[C@@H]2O[C@H](CO)[C@@H](O)[C@H](O)[C@H]2O)OC=C(C(=O)OC)[C@H]1CC(=O)O,,89.6% (inactive)
O=C1[C@H](O[C@@H]2O[C@H](CO)[C@@H](O)[C@H](O)[C@H]2O)Oc2ccccc2N1O,,87.5% (inactive)
CC1=C(C(=O)O)/C(=C\CO[C@@H]2O[C@H](CO)[C@@H](O)[C@H](O)[C@H]2O)C(OC(=O)/C=C\c2ccc(O)cc2)C1 (some centres undefined),,93.3% [at 17.3 µM] (inactive)
CC1(C)OC(=O)CC(O)C2(C)C1CC(=O)C1(C)C2C(O)CC2(C)C(c3ccoc3)OC(=O)C3OC321 (centres undefined),,84.5% [at 17.3 µM] (inactive)
COc1c2c(c(C)c3c1C(=O)OC3)O[C@@]1(C)CCC3(C(C)(C)O)OC(=O)CC[C@]3(C)[C@H]1C2 (some centres undefined),,54.7% [at 17.3 µM] (inactive)
O=c1[nH]cnc2c([C@@H]3N[C@H](CO)[C@@H](O)[C@H]3O)c[nH]c12,,65.2% (inactive)
COc1cc([C@H]2OC[C@](O)(Cc3ccc(O[C@@H]4O[C@H](CO)[C@@H](O)[C@H](O)[C@H]4O)c(OC)c3)[C@@H]2CO)ccc1O,,85.6% [at 17.3 µM] (inactive)
C[C@H]1CC[C@@H]2N(C1)C[C@@H]1[C@H]([C@@H](O)[C@H](O)[C@]3(O)[C@H]1C[C@@]14OC5(O)[C@@H](C[C@@H](O)[C@@H]31)[C@]4(C)CC[C@@H]5O)[C@]2(C)O,,106% [at 17.3 µM] (inactive)
O=C(Nc1cccc(Nc2nccc(Nc3cccc(C(F)(F)F)c3)n2)c1)C1CC1,1840 nM (active),
COc1cc2nc(N3CCCC3)nc(NCCCCCN3CCCC3)c2cc1OC,2590 nM (active),
COc1cc(C2CC(=O)Nc3c2cc(Br)c2ccccc32)cc(OC)c1OC (centres undefined),,91.6% (inactive)
CC1(C)CC[C@]2(C(=O)O[C@@H]3O[C@H](CO)[C@@H](O)[C@H](O)[C@H]3O)CC[C@]3(C)C(=CCC4[C@@]5(C)C[C@@H](O)[C@H](O)C(CO)(CO)C5CC[C@]43C)C2[C@@H]1O (some centres undefined),,99.1% [at 17.3 µM] (inactive)
